Where “and” joins values, the source holds several entries; their conditions need not be identical. Equal entries are not always repeated. Screen size: about 16,000 compounds; about 2,600 (16%) were called active. Roughly 20% stayed inconclusive and do not appear here. Calls come from the whole dose curve; as a rule, active = well fitted curve in the direction sought with a large enough effect; inconclusive = small, poorly fitted or top-dose-only effect, or effect the other way; inactive = no such curve, though single readings can be large or run the other way. The list is a sample of the results. Some compounds were tested as several samples or in several runs, with calls that do not always agree. Peptide text beside a SMILES is read from it.
What follows are molecules tested against Cytochrome P450 2D6 (Homo sapiens) (UniProt P10635) (assay: Cytochrome panel assay with activity outcomes). Settings: recombinant CYP, pro-luciferin dealkylation, luminescence, p450-cyp2d6; series mostly up to 57.1 µM.
% is set by controls: 0 for no effect and ±100 for the full control effect.

Chain of Cytochrome P450 2D6 (Homo sapiens) (P10635 whole entry, looked up): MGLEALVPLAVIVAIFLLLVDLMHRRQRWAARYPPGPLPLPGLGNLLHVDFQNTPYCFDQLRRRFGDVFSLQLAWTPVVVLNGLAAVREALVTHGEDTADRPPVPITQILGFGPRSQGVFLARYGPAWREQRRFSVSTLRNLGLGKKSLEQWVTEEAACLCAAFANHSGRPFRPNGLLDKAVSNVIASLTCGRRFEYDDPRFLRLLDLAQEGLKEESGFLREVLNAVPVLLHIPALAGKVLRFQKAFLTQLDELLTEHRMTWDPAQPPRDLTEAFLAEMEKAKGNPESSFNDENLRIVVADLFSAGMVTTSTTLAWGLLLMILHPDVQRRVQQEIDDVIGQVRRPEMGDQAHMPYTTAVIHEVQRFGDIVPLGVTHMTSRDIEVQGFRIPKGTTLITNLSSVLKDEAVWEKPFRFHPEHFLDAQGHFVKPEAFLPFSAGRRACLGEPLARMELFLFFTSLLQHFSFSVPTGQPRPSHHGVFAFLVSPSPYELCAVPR

Row | SMILES | AC50 | activity, negative = inhibition
1 | CC(C)[C@@H]1O[C@H](/C=C\c2ccccc2)OCC1(C)C | – | -1.61% [at 11.4 µM] (inactive)
2 | Oc1cc(O)cc(/C=C\c2ccc(O)c(O)c2)c1 | inactive | –
3 | Nc1ccc(S(=O)(=O)Nc2ccc(Cl)nn2)cc1 | – | 6.78% [at 25.6 µM] (inactive)
4 | CCOC(=O)C1=C(O)/C(=C\c2ccc(OC)c(OC)c2)N=C1C | inactive | –
5 | c1ccc(-c2cccc(N3CC4(CCNCC4)C3)c2)cc1 | 20 µM (active) | –
6 | O=C(C1CCN(S(=O)(=O)c2cccc3nsnc23)CC1)N1CCN(c2ccccc2F)CC1 | inactive | –
7 | Cc1nnc(SCC2=C(C(=O)O)N3C(=O)[C@@H](NC(=O)Cn4cnnn4)[C@@H]3SC2)s1 | inactive | –
8 | O=C(CSc1nnc(-c2ccccc2)n1-c1ccccc1)c1cccs1 | 2.51 µM (active) | –
9 | CCC(Sc1ncccc1C(=O)O)C(=O)N1CCOCC1 (stereo not given) | inactive | –
10 | O=C(c1csnn1)N1CCC2(CC1)CCN(c1ccncc1)CC2 | inactive | –
11 | C/C(=N\OC(=O)c1ccc(F)cc1)c1nccs1 | 12.6 µM (active) | –
12 | CC(C)CO/N=C1/C[C@@H](O)[C@@H](O)[C@@H]2[C@@H]3C(=O)N([C@@H](C)c4ccccc4)C(=O)[C@H]3CC[C@@H]12 | – | 17.4% [at 11.4 µM] (inactive)
13 | CS(=O)(=O)Nc1ccc(S(=O)(=O)N2CCOCC2)cc1 | inactive | –
14 | Cc1cc(OC(=O)c2ccccc2Br)cc(=O)n1C | inactive | –
15 | CN1CCCN(S(=O)(=O)c2ccc3c(c2)OCCO3)CC1 | inactive | –
16 | O=C(c1cnccn1)N1CCC2(CC1)CN(c1ccccc1)C2 | inactive | –
17 | C[C@H](NC[C@H](O)CP(=O)(O)Cc1ccccc1)c1ccc(Cl)c(Cl)c1 | 0.0501 µM (active) | –
18 | Cc1nc2ccccc2c(=O)n1NC(=O)c1ccccc1Cl | inactive | –
19 | CN(C)CCCN1c2ccccc2Sc2ccc(C(F)(F)F)cc21 | 794 nM (active) and 398 nM (active) | –
20 | Nc1nc(Cl)nc2c1ncn2[C@@H]1O[C@@H](COP(=O)(O)OP(=O)(O)OP(=O)(O)O)[C@@H](O)[C@H]1O | inactive | –
21 | O=C(OCC#CCSc1nnc(-c2cccc3ccccc23)o1)c1ccco1 | inactive | –
22 | C[C@@H]1CC[C@H]2C(=O)N3[C@@H](CC[C@@H](C)[C@@H]3c3ccc(Br)cc3)C(=O)N2[C@@H]1c1ccc(Br)cc1 | – | -14.2% [at 11.4 µM] (inactive)
23 | CCCCCc1nnc(NC(=O)C(=O)OCC)s1 | inactive | –
24 | O=c1c(-c2nc3ccccc3s2)cccn1Cc1ccccc1 | inactive | –

Row | SMILES | AC50 | activity, negative = inhibition
25 | C=CCn1c(SCC(=O)Nc2c(C)n(C)n(-c3ccccc3)c2=O)nc2sc(C)c(-c3ccccc3)c2c1=O | inactive | –
26 | C=CCN(CC=C)C(=S)NC(=O)c1ccc(OC)c(Br)c1 | 0.708 µM (active) | –
27 | Nc1ccn([C@@H]2CC[C@H](CO)O2)c(=O)n1 | inactive | –
28 | COc1ccc(C=Nc2c(O)ccc3ccccc23)cc1OC | – | -7.34% [at 11.4 µM] (inactive)
29 | COC(=O)[C@@]1(Cc2ccc(F)cc2)[C@H]2c3cc(C(=O)N4CCCC4)n(Cc4ccccn4)c3C[C@H]2CN1C(=O)c1ccccc1 | inactive | –
30 | N#Cc1ccc(Oc2nc(C(N)=O)cc(-c3ccccc3)n2)cc1 | inactive | –
31 | Cc1cc2c(nc1C)CCCN2CC(O)CN1CCCc2nc(C)c(C)cc21 | – | -7.07% [at 11.4 µM] (inactive)
32 | C=CCOc1ccc(CNC(C)(C)CO)cc1OCC | 1.41 µM (active) | –
33 | CCCCCc1nc2c(C#N)c(-c3ccc(Cl)cc3)ccn2n1 | inactive | –
34 | CC(=O)OC[C@H]1O[C@@H](O/N=C(\C)CCN2CCCCc3nc(C)c(C)cc32)[C@H](OC(C)=O)[C@@H](OC(C)=O)[C@H]1OC(C)=O | 3.98 µM (active) | –
35 | COc1cccc(-c2cncnc2NCc2ccccc2OC)c1 | 7.94 µM (active) | –
36 | O=C(Cn1ccnc1[N+](=O)[O-])NCCO | inactive | –
37 | O=S(=O)(O)c1cc(O)c2c(N=Cc3ccccc3O)cc(S(=O)(=O)O)cc2c1 | – | -8.82% [at 11.4 µM] (inactive)
38 | c1cnc(N2CCN(Cc3ccc4c(c3)OCO4)CC2)nc1 | 1 µM (active) and 200 nM (active) and inactive | –
39 | CN(C)Cc1cc(O)c(O)c(CN(C)C)c1 | – | 1.36% [at 11.4 µM] (inactive)
40 | Cc1cc(C)n(-c2nc(Nc3ccccc3C)nc(-n3nc(C)cc3C)n2)n1 | inactive | –
41 | COc1ccc(F)cc1S(=O)(=O)NC(Cc1ccccc1)C(N)=O (stereo not given) | inactive | –
42 | O=C(O)/C=C\C=C/c1ccc2c(c1)OCO2 | – | -10.2% [at 11.4 µM] (inactive)
43 | CCC(C)NC(=O)C1CC(c2ccc(OC)cc2)=NO1 (stereo not given) | inactive | –
44 | CCc1cc(Cl)c(OC)c(C(=O)NC[C@@H]2CCCN2CC)c1O | 0.0501 µM (active) | –
45 | O=C(CSc1nc2ccccc2s1)c1sc2sc3ccccc3[n+]2c1O | – | -14.5% [at 11.4 µM] (inactive)
46 | O=C1CC(N(O)C2CC(=O)N(Cc3ccccc3)C2=O)C(=O)N1Cc1ccccc1 (stereo not given) | inactive | –
47 | Cc1ccccc1Oc1ncnc2sccc12 | inactive | –
48 | CC1(O)CC(=O)N(c2ccccc2)O1 (stereo not given) | inactive | –

Row | SMILES | AC50 | activity, negative = inhibition
49 | O=S(=O)(CC(O)COc1ccccc1Cl)c1ccccc1 (stereo not given) | inactive | –
50 | Cc1c(Nc2cc(N3CCCC(C)C3)c3nonc3c2[N+](=O)[O-])c(=O)n(-c2ccccc2)n1C (stereo not given) | inactive | –
51 | CCOc1ccc(C2=[N+]([O-])C(C)(C)N(O)C2(C)C)cc1 | inactive | –
52 | Cc1c(NC(=S)N/N=C/c2ccc(O)cc2)c(=O)n(-c2ccccc2)n1C | inactive | –
53 | Nc1ccc(S(=O)(=O)NC(=O)c2ccccc2)cc1 | inactive | –
54 | O=C(Cc1ccccc1)N/N=C/C=C/c1cccc([N+](=O)[O-])c1 | inactive | –
55 | CC(C)(C)NC(=S)Nc1ccc(Nc2ccccc2)cc1 | 14.1 µM (active) | –
56 | O=C(O)[C@H]1CCCNC1 | inactive | –
57 | COc1ccc(NC(=O)CCNS(=O)(=O)c2ccc3c(c2)c(=O)n(C)c(=O)n3C)cc1 | inactive | –
58 | CS(=O)(=O)Nc1cccc(-c2nc(NCCN3CCOCC3)c3ccccc3n2)c1 | inactive | –
59 | Cn1cccc1C(=O)N1CCC2(CC1)CN(Cc1ccc(C#N)cc1)C2 | inactive | –
60 | N=C(N)[C@H](N=Nc1ccccc1)C(N)=O | – | 4.09% [at 11.4 µM] (inactive)
61 | COCCn1nc2cc(C(=O)NCC34CC5CC(CC(C5)C3)C4)ccc2c1OC | inactive | –
62 | COc1ccccc1CN1CC[C@@]2(CCCN(C(=O)c3c(C)noc3C)C2)C1 | inactive | –
63 | CCc1cccc2c(C=C(C#N)C#N)cn(CC(=O)N3CCCC3)c12 | inactive | –
64 | O=C(CSc1nc2ccccc2o1)Nc1nc2ccccc2s1 | inactive | –
65 | Cc1ccccc1C(=O)NC(=S)NCC(=O)c1ccccc1 | inactive | –
66 | CCOc1ccc(C(=O)O)cc1OC | inactive | –
67 | O=C(O)/C=C(/C(=O)O)[C@]12CCN3CC4=CCO[C@@H]5CC(=O)N[C@@H]1[C@H]5[C@H]4C[C@H]32 | – | -1.84% [at 11.4 µM] (inactive)
68 | CSc1cc2c(cc1C(F)(F)F)N(C(=O)Nc1cccnc1)CC2 | 31.6 µM (active) | –
69 | Clc1ncccc1-c1nc2ccccc2n1Cc1ccccc1 | inactive | –
70 | CCOc1cc(C)c(S(=O)(=O)Nc2ccc3cn[nH]c3c2)cc1C | 0.631 µM (active) | –
71 | C(/C=C/c1ccco1)=N/N1CCN(c2ccccc2)CC1 | inactive | –
72 | CC(=O)c1cc(C#N)c(Oc2cccc(C(F)(F)F)c2)nc1C | inactive | –

Row | SMILES | AC50 | activity, negative = inhibition
73 | CC(=O)NCCNc1ncnc2ccc(-c3c(C)noc3C)cc12 | inactive | –
74 | COc1ccc(NC(=O)N2CCCC2C(=O)Nc2ccccc2)cc1 (stereo not given) | inactive | –
75 | CN(C)c1ccc(-c2cc(-n3ccnc3)ncn2)cc1 | 7.94 µM (active) | –
76 | O=C(/C=C/c1ccc(Cl)cc1)NCCN1CCOCC1 | inactive | –
77 | CN1CCC(=C2c3ccccc3CCc3sccc32)CC1 | 1.26 µM (active) | –
78 | COc1ccc(NC(=O)N(C2CCCCC2)C(C)c2cccnc2)c(OC)c1 (stereo not given) | inactive | –
79 | CC1(C)SC(=S)N(Cc2ccc3c(c2)OCO3)C1N(O)C(=O)NC1CCCCC1 (stereo not given) | 2.24 µM (active) | –
80 | Cc1cccc(C(=O)NCN2CCN(c3ccccc3C#N)CC2)c1 | inactive | –
81 | NS(=O)(=O)c1cc2c(cc1Cl)N[C@@H](C(Cl)Cl)NS2(=O)=O | inactive | –
82 | C#CCSc1n[nH]c(-c2ccco2)n1 | – | -1.01% [at 11.4 µM] (inactive)
83 | NC(N)=N[C@@H]1C(O)[C@H](N=C(N)N)[C@@H](O)C(O)[C@H]1O (stereo not given in full) | – | 4.19% [at 11.4 µM] (inactive)
84 | [N-]=[N+]=NC[C@@H]1O[C@@H](n2cnc3c(N)ncnc32)[C@@H]2O[C@@H]21 | – | 3.12% [at 11.4 µM] (inactive)
85 | Cc1ccc(SCN2CCCCC2)cc1 (tested in a mixture with another compound) | – | -7.47% [at 11.4 µM] (inactive)
86 | COCCn1c(=O)c(-c2ccc(Cl)cc2)nc2cnc(N3CCOCC3)nc21 | inactive | –
87 | N[C@@](CC(=O)O)(Cc1ccccc1)C(=O)O | – | 7.77% [at 11.4 µM] (inactive)
88 | CC(=O)N[C@@H](CC(=O)O)C(=O)N[C@@H](CCC(=O)O)C(=O)O (Ac-Asp-Glu-OH) | inactive | –
89 | COc1ccc(-n2c(=O)c(-c3cn(C)c4ccccc34)nc3cnc(OC)nc32)cc1 | inactive | –
90 | O=S(=O)(c1ccccc1)N1CCC2(CCCN(c3ncccn3)C2)CC1 | 12.6 µM (active) | –
91 | O=C(NNC(=O)c1cc2cc3ccccc3nc2s1)c1cccc(Cl)c1 | inactive | –
92 | CN(C)c1ncc2nc(-c3ccccc3)c(=O)n(C3CC3)c2n1 | inactive | –
93 | COc1cc(CC(=O)O)ccc1O | inactive | –
94 | CC(=O)Nc1ccc(S(=O)(=O)NCC2CCC(C(=O)N3CCN(c4ccccn4)CC3)CC2)cc1 (stereo not given) | inactive | –
95 | O=C(OC(C(=O)NC1CCCC1)c1ccncc1)C1=Cc2ccccc2OC1 (stereo not given) | inactive | –

Reference: PubChem BioAssay AID1851 (National Center for Advancing Translational Sciences (NCATS), 2009)
